These results are taken from ChEMBL document CHEMBL4513141, “CO-ADD screening of NIH (USA) - Clinical Collection” (2021).

Results with a measured potency or affinity are listed apart.

In this assay the test system is Klebsiella pneumoniae. To be noted: Concentration 20 uM; ASSAY_TEST Inhibition of Bacterial Growth; detection method Absorption (OD600); MEDIA CAMHB; plate type 384well; NBS; CORNING #3640; time 18 hr.
On to `COC(=O)C1=C(C)NC(C)=C(C(=O)O[C@@H]2CCCN(Cc3ccccc3)C2)[C@@H]1c1cccc([N+](=O)[O-])c1.Cl`, for which the Inhibition is reported as -2.17%.

In the case of `COc1ccccc1N1CCN(CC(O)COc2cccc3ccccc23)CC1` (stereo not given) [NAFTOPIDIL], the Inhibition is -0.32%.

Regarding `Cl.O.O=C1N(c2ccccc2)c2ccccc2C1(Cc1ccncc1)Cc1ccncc1`, the Inhibition was determined as 9.02%.

On to `COc1cc(C[C@@H](CO)[C@H](CO)Cc2ccc(O)c(OC)c2)ccc1O` [(+)-SECOISOLARICIRESINOL], for which the Inhibition was determined as 5.83%.

As for `CC(C)(C(=O)c1cccnc1)c1cccnc1` [METYRAPONE], the Inhibition is 19.17%.

For the molecule `N#Cc1ccc(C(c2ccc(C#N)cc2)n2cncn2)cc1` [LETROZOLE], the Inhibition was found to be 9.79%.

In the case of `COc1ccc(C(=O)NCc2ccc(OCCN(C)C)cc2)cc1OC.Cl`, the Inhibition was found to be 9.02%.

On to `CN1CCC(=C2c3ccccc3C=Cc3ccccc32)CC1.Cl` [CYPROHEPTADINE HYDROCHLORIDE], for which the Inhibition came out at 17.49%.

Turning to `CC(Cc1ccccc1)(NC(=O)CN)c1ccccc1.Cl` (stereo not given) [REMACEMIDE HYDROCHLORIDE], the Inhibition is recorded as 8.63%.

`CC(=O)C1(O)CCC2C3CC(C)C4=CC(=O)C=CC4(C)C3(F)C(O)CC21C` (stereo not given): the Inhibition came out at 4.1%.

For `CC1(C)C[C@@H]1C(=O)N/C(=C\CCCCSC[C@H](N)C(=O)O)C(=O)[O-].[Na+]` [CILASTATIN SODIUM], the Inhibition is on record as -2.84%.

Turning to `CCOC(=O)[C@H](CCc1ccccc1)N[C@H]1CCc2ccccc2N(CC(=O)O)C1=O.Cl` [BENAZEPRIL HYDROCHLORIDE], the Inhibition is 6.08%.

`COc1cc(C)c(/C=C/C(C)=C/C=C/C(C)=C/C(=O)O)c(C)c1C` [ACITRETIN]: the Inhibition is recorded as 7.64%.

On to `COc1cc(N)c(Cl)cc1C(=O)N[C@@H]1CCN(CCCOc2ccc(F)cc2)C[C@@H]1OC.O` [(R,S)-CISAPRIDE MONOHYDRATE], for which the Inhibition is given as 7.83%.

As to `Cl.O.O=C(c1ccc(F)cc1)C1CCN(CCn2c(=S)[nH]c3ccccc3c2=O)CC1`, the Inhibition was found to be 11.14%.

Take `COC1=CC(=O)C[C@@H](C)[C@]12Oc1c(Cl)c(OC)cc(OC)c1C2=O` [GRISEOFULVIN]: the Inhibition was determined as 11.08%.

Regarding `Cc1onc(-c2ccccc2)c1-c1ccc(S(N)(=O)=O)cc1` [VALDECOXIB], the Inhibition amounted to 13.38%.

For `Cl.Nc1c2c(nc3ccccc13)CCCC2` [TACRINE HYDROCHLORIDE], the Inhibition was found to be 15.67%.

In the case of `O=c1c(-c2ccccc2)c1-c1ccccc1` [DIPHENCYPRONE], the Inhibition was -5.06%.

With `CC(=O)[C@@]1(O)CC[C@H]2[C@@H]3C[C@H](C)C4=CC(=O)CC[C@]4(C)[C@H]3CC[C@@]21C`, the Inhibition was 2.71%.

Turning to `CCCN[C@H]1CCc2nc(N)sc2C1` [PRAMIPEXOLE], the Inhibition amounted to 5.86%.

As for `CN1CCc2cc(Cl)c(O)cc2[C@@H](c2ccccc2)C1.Cl`, the Inhibition was found to be 8.81%.

`O=C(O)COCCN1CCN(C(c2ccccc2)c2ccc(Cl)cc2)CC1` (stereo not given) [CETIRIZINE]: the Inhibition is listed as -1.38%.

With `CC(=O)NS(=O)(=O)c1ccc(N)cc1` [SULFACETAMIDE], the Inhibition was 11.67%.

In the case of `Nc1c2c(nc3c1CCC3)CCCC2` [IPIDACRINE], the Inhibition is 15%.

As for `O=C([O-])c1cc(=O)c2c(OCC(O)COc3cccc4oc(C(=O)[O-])cc(=O)c34)cccc2o1.[Na+].[Na+]` [CROMOLYN SODIUM], the Inhibition is on record as 6.64%.

In the case of `CN1CCN(CC/C=C2/c3ccccc3Sc3ccc(S(=O)(=O)N(C)C)cc32)CC1` [THIOTHIXENE], the Inhibition is reported as 0.07%.

As to `CC1Cc2ccccc2N1NC(=O)c1ccc(Cl)c(S(N)(=O)=O)c1` (stereo not given) [INDAPAMIDE], the Inhibition was 9.63%.

For the molecule `Cc1cn([C@H]2C=C[C@@H](CO)O2)c(=O)[nH]c1=O` [STAVUDINE], the Inhibition was 14.08%.

With `CCOC(=O)C1=C(C)NC(C)=C(C(=O)OC)C1c1cccc(Cl)c1Cl` (stereo not given) [FELODIPINE], the Inhibition was 7.48%.

Take `Cc1nc2n(c(=O)c1CCN1CCC(c3noc4cc(F)ccc34)CC1)CCCC2` [RISPERIDONE]: the Inhibition is given as 4.8%.

`CC(C[N+](C)(C)C)OC(N)=O.[Cl-]` (stereo not given) [BETHANECHOL CHLORIDE]: the Inhibition is 8.32%.

Regarding `NC(=O)N1c2ccccc2CC(=O)c2ccccc21` [OXCARBAZEPINE], the Inhibition turned out to be 3.69%.

For the molecule `NC(CO)(CO)CO.O=C(c1ccccc1)c1ccc2n1CCC2C(=O)O` (stereo not given) [KETOROLAC TROMETHAMINE], the Inhibition is listed as 3.11%.

With `CCC(CO)NCCNC(CC)CO` (stereo not given), the Inhibition came to 10.98%.
